Assay outcomes (PubChem)
SMN2 splice up: SMN2 splice variant enhancement | HEK293 SMN2-luciferase splicing reporter, luminescence, 30-36 h | Potency, µM (doses to about 46.1 µM), for the others: at the highest dose activity change, positive = activation, hits mostly activators | hit rate 2.8% among 210,000 | AID 1458; further: % of control where 0% means no effect; nearly all actives have a fitted effect of over 55% in size
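qHTS luciferase splicing reporter: luminescence rises when SMN2 exon 7 is included in transfected HEK293 cells. Compound exposure lasted 30-36 h at 37C, with 4.5 mM final sodium butyrate as control, followed by a ONE-Glo read.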
FLuc modulator: inhibits or activates purified firefly luciferase, miR-21 counter-screen; P08659; purified FLuc, Km substrates, luminescence inhibition; Potency, µM (titrated, usually from 57.5 µM), for inactives: at the top dose activity change, negative = inhibition, hits mostly inhibitors; hit rate 6.9% among 360,000;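 further: plate controls were vehicle for no effect and reference inhibitor for full effect; nearly all actives have a fitted effect of over 55% in size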
Target sequence (P08659 whole entry, looked up): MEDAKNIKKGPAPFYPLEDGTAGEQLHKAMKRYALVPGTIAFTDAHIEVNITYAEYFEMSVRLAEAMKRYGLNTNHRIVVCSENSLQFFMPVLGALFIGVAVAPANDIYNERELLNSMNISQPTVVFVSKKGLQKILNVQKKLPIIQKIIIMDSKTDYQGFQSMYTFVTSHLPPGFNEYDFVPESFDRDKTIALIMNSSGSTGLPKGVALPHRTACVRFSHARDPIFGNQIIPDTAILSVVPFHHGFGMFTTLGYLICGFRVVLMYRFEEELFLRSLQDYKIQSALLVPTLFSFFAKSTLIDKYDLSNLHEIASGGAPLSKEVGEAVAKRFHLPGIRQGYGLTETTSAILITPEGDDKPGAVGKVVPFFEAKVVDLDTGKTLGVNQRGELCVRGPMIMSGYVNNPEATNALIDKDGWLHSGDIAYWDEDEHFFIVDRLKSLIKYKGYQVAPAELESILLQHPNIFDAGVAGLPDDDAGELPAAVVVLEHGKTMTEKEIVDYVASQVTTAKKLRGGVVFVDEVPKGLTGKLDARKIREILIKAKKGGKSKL
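Purified P. pyralis luciferase, 10 nM final, with Km-level 10 uM D-luciferin and 10 uM ATP in 50 mM Tris acetate pH 7.5, 10 mM Mg acetate, 0.01% Tween-20, 0.05% BSA; 6-point qHTS titration about 60 µM downward; luminescence read.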
ELG1 genotoxic: inducers of genotoxicity in HEK293T ELG1-luciferase cells; HEK293T ELG1-luciferase reporter, luminescence, 16 h; Potency, µM (titrated, usually from 46 µM), for inactives: top-dose activity change, positive = activation, hits mostly activators; hit rate 1.3% among 330,000; AID 504466; further: % of control where 0% means no effect; nearly all actives have a fitted effect of over 60% in size
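16 hr compound incubation (37 °C, 5% CO2) of HEK293T cells carrying luciferase-tagged ELG1; luciferase then measured by ONE-Glo luminescence after 30 min at RT.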
Rab9 prom act: activators of Rab9 promoter | Huh7 Rab9 promoter-luciferase reporter, luminescence, 24 h | Potency, µM (top dose mostly 9.22 µM), for the others: top-dose activation, negative = inhibition, usual class: activators | hit rate 2.8% among 320,000 | AID 485297; further: % of control where 0% means no effect; nearly all actives have a fitted effect of over 60% in size
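Cells were plated at 1500 per well in reduced-serum medium with 10% FBS and left 2 h. Compound in DMSO was then added for 24 h at 37 °C. Reporter signal was read by luminescence after 10 min with luciferase detection reagent.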
NPC1 promoter act: activators of NPC1 promoter; hit rate 2.4% among 320,000; Huh7 NPC1 promoter luciferase reporter, 24 h; Potency, µM (series often up to 9.22 µM), inactives show top-dose activation, usual class: activators; further: % of control where 0% means no effect; nearly all actives have a fitted effect of over 60% in size
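Stable NPC1-promoter luciferase Huh7 line; cpd (DMSO) 24 h, 37 °C, 5% CO2; Amplite luciferase reagent 10 min RT; luminescence readout. qHTS format.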
* = called active by the depositor; ? = inconclusive; nt = not tested or not shown; [ ] = remark or other dose. Shown are actives, neighbours in structure and some others; about 7.4% of the full set was active somewhere. The call rests on the fitted dose curve; in most records, active means well fitted curve in the direction sought with a large enough effect; inconclusive means small, poorly fitted or top-dose-only effect, or another doubt; inactive means no such curve, though single readings can be large; an effect the other way counts as inactive or inconclusive. Potency means the concentration at half of the fitted maximal effect.

SMILES	SMN2 splice up	FLuc modulator	ELG1 genotoxic	Rab9 prom act	NPC1 promoter act
Cc1nc(-c2ccc(C(=O)Nc3ccc(F)cc3)cc2)cs1	8%	0.76µM*	21µM*	?	?
CCN(CC)S(=O)(=O)c1cccc(C(=O)N/N=C/c2cc(OC)c(O)c(OC)c2)c1	-10%	-19%	0%	-2%	-2%
CCOC(=O)C(NCCc1ccccc1F)(NC(C)=O)C(F)(F)F (stereo not drawn)	-7%	3%	0%	-4%	-1%
Cc1cc(-c2ccc(C(=O)O)s2)cnc1N	13µM*	12µM*	?	?	?
Cc1cc(/C=C2\Cc3ccccc3C2=O)c(C)n1-c1ccccc1	4.5µM*	0.19µM*	1.2µM*	-1%	10%
Clc1ncccc1-c1nc2ccccc2s1	nt	15µM*	?	-2%	26%
O=C(CSc1n[nH]c(-c2ccccc2O)n1)N1CCOCC1	18%	19µM*	8%	27%	5%
Cc1cc(N2CCN(C3CCCC3)CC2)n2ncc(-c3ccccc3)c2n1	-4%	?	?	7%	26%
Oc1cc2c(cc1O)[C@H]1c3ccc(O)c(O)c3OC[C@@]1(O)C2	-20%	15µM*	2%	0%	-2%
Cc1cc(C)cc(OCCCOc2cccc3cccnc23)c1	-17%	-7%	-5%	0%	0%
COc1ccc(NC(=O)CSc2nc(O)c(C/C=C/c3ccccc3)c(=O)[nH]2)cc1	-3%	5.4µM*	nt	nt	nt
CC(C)(C)c1ccc(C(=O)Nn2cnnc2)cc1	nt	24µM*	3%	26%	18%
COc1cccc(CNC(=O)c2ccc(-n3c(C)cc4c3CCCC4)cc2)c1	nt	-3%	nt	nt	nt
COC(=O)c1cn(NC(=O)c2cccc(OC)c2)c(=O)c2ccccc12	-6%	-4%	-2%	-2%	1%
Cc1c(C)c2ccc(OCC(=O)N(C)C)c(C)c2oc1=O	?	-16%	?	-1%	-1%
COc1cccc(-c2nc(-c3cccs3)no2)c1	nt	0.27µM*	?	2.5µM*	2.8µM*
CCCCC(=O)Nc1sc2c(c1C(N)=O)CCC2	?	21µM*	?	?	21%
O=C(/C=C\c1ccco1)NC(=S)Nc1ccccc1O	nt	?	7%	3.2µM*	?
NCCNC[C@H](O)CO	-14%[9.22 µM]	nt	nt	nt	nt
COCC(=O)OCC(=O)c1cc(C)n(-c2ccc(Br)cc2)c1C	-4%	12µM*	-3%	4%	-1%
CC(C)(C)c1ccc(C(=O)NCc2ccccc2)cc1	nt	11µM*	17%	6.3µM*	23%
CCCC(=O)Nc1c(-c2cccc(OC)c2)c(=O)c2ccccc2n1C	nt	-3%	-1%	9%[1.84 µM]	1%
CC(C)(C)C(=O)Nc1cccc(-c2nc3ccccc3[nH]2)c1	29%	15µM*	0%	5%	11%
Cc1ccc(NC(=O)c2cccs2)cc1NC(=O)c1ccc(F)cc1	nt	?	-2%	11%	12%
Cc1cccc(Nc2nc(-c3cccs3)cs2)n1	1.4µM*	2.1µM*	?	2.5µM*	?
SMILES	SMN2 splice up	FLuc modulator	ELG1 genotoxic	Rab9 prom act	NPC1 promoter act
Cc1ccc(-n2c(C)cc(C(=O)CSc3n[nH]c(N)n3)c2C)cc1	-34%	9.5µM*	1%	20%	26%
CCn1c(SCC(=O)N/N=C/C(C)=C\c2ccco2)nnc1-c1ccccc1	-9%	13µM*	1%	1%	-1%
CCOc1ccc(-c2nnc(Nc3ccc(S(N)(=O)=O)cc3)c3ccccc23)cc1	-5%	3%	nt	nt	nt
O=S(=O)(NCCc1csc2nc(-c3ccc(Cl)cc3)nn12)c1ccc2c(c1)OCCO2	nt	1%	nt	nt	nt
CCOC(=O)C(=O)Cc1nc2ccccc2s1	nt	19µM*	2%	12%	3%
Cc1cccc(N(O)C(=O)Nc2cccc(Cl)c2)c1	nt	17µM*	?	28%	24%
